Data published in PubChem BioAssay (Tox21).
“And” between values parts separate entries of the source, which are not always exact repeats. Equal entries are not always repeated. Results filed as inconclusive are left out. The source holds several records for some structures; these can differ, active in one and inactive in another. The source made the active and inactive calls. Unless noted, calls follow the shape of the dose curve; as a rule, active = well fitted curve in the direction sought with a large enough effect in the repeat runs; inconclusive = weak or mixed curves; inactive = no such curve, though single readings can be large; an effect the other way counts as inactive or inconclusive.

What was measured:
[1] = qHTS assay to identify small molecule agonists of the estrogen receptor alpha (ER-alpha) signaling pathway in the presence of an antagonist - cell viability counter screen (AID 1259386);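 also: cells exposed to compounds for 22 h at 37 °C before the viability read; nearly all actives have a fitted effect of over 30% in size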; also: potency is read from the fitted curve at half-maximal effect
Procedure, shortened: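 Viability counter screen using VM7Luc4E2 (full-length ER-alpha, four ERE-luciferase). The cells were treated with compounds alongside ICI-182,780 10.0nM for 22hr, and live-cell protease fluorescence was quantified with CellTiter-Fluor.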

[2] = biological target: Progesterone receptor (Homo sapiens) (UniProt P06401); assay: qHTS assay to identify small molecule antagonists of the progesterone receptor (PR) signaling pathway (AID 1346795; active = well fitted inhibition curve with a large enough effect in the signal ratio in the repeat runs, not every such curve was filed as active; the % refers to the signal ratio; also: potency is read from the fitted curve at half-maximal effect)
Progesterone receptor (Homo sapiens), sequence (P06401 whole entry, looked up): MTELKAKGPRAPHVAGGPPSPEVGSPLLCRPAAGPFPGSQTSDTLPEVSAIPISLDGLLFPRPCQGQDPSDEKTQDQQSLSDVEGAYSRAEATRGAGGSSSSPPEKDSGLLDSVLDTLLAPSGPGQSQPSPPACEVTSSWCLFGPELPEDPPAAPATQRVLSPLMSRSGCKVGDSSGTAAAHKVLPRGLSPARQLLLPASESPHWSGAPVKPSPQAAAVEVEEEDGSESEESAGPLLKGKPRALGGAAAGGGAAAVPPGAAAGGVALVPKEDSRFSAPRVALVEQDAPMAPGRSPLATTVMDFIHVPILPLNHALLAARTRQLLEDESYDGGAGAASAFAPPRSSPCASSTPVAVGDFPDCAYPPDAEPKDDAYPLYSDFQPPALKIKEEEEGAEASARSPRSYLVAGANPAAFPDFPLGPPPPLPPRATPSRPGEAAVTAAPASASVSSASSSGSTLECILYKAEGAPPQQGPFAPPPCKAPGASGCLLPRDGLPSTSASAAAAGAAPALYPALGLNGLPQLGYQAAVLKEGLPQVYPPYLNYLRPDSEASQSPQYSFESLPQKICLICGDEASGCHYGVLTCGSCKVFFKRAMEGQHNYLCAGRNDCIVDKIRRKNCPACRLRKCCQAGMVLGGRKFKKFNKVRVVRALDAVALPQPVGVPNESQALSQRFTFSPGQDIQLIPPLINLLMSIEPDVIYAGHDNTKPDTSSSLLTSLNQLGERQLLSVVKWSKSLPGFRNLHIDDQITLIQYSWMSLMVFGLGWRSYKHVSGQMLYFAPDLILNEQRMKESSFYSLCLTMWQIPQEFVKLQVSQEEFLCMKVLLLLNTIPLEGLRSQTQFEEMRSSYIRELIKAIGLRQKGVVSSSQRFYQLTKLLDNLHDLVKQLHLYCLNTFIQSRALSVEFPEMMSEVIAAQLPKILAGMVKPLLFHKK
Procedure, shortened: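 Antagonist mode: compounds tested against 1 nM (final) promegestone stimulation in HEK293T cells expressing PR-UAS-bla reporter, 16 hr at 37C, 5% CO2; beta-lactamase activity detected via B/G FRET substrate after 2 hr at room temperature.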

[3] = qHTS assay to identify small molecule antagonists of the progesterone receptor (PR) signaling pathway - cell viability counter screen (AID 1346798); also: nearly all actives have a fitted effect of over 50% in size; also: potency is read from the fitted curve at half-maximal effect
Procedure, shortened: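 Counter screen for cytotoxicity: viability of PR-UAS-bla HEK293T cells was measured with CellTiter-Glo luminescence following 16 hr compound exposure in the presence of R5020.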

[4] = qHTS assay to identify small molecule agonists of the progesterone receptor (PR) signaling pathway - cell viability counter screen (AID 1346799; calls by dose curve; also: nearly all actives have a fitted effect of over 45% in size; also: potency is read from the fitted curve at half-maximal effect)
Procedure, shortened: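 Cells (PR-UAS-bla HEK293T) are plated at 3,000/well in 2% charcoal-stripped FBS medium, rested 6 hr, dosed and incubated 16 hr at 37C. CellTiter-Glo is then added and luminescence measured after 30 min at room temperature.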

[5] = qHTS assay to identify small molecule antagonists of the TGF-beta/Smad signaling pathway - cell viability counter screen (AID 1346824); also: nearly all actives have a fitted effect of over 50% in size
Procedure, shortened: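 Cytotoxicity counter-screen run in the same wells as the beta-lactamase Smad reporter read: CellTiter-Glo luminescence after 30 min at room temperature. HEK 293T SBE-bla cells had 5 hr compound exposure at 37 C with TGF-beta1 (0.25 ng/mL stock).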

[6] = qHTS assay to identify small molecule agonists of the TGF-beta/Smad signaling pathway - cell viability counter screen (AID 1346829); also: top concentration of the series differs between compounds; nearly all actives have a fitted effect of over 45% in size
Procedure, shortened: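 Tox21 qHTS format: SBE-bla HEK 293T cells treated with DMSO-dissolved compounds for 5 hr; CellTiter-Glo luminescence after 30 min at room temperature.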

[7] = qHTS assay to identify small molecule agonists of the TGF-beta/Smad signaling pathway (AID 1346859; active = well fitted activation curve with a large enough effect in the signal ratio in the repeat runs, not every such curve was filed as active; the % refers to the signal ratio; also: series mostly up to about 77 µM)
Procedure, shortened: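 Reporter line: HEK 293T with stably integrated SBE-controlled beta-lactamase. Compound exposure lasts 5 hr at 37 C and 5% CO2; substrate loading follows for 2 hr at room temperature, with emission read at 460 and 530 nm.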

[8] = Human pregnane X receptor (PXR) small molecule agonists, qHTS cell viability counter screen (AID 1346977); also: nearly all actives have a fitted effect of over 50% in size; also: potency is read from the fitted curve at half-maximal effect
Procedure, shortened: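 Cytotoxicity counter screen run in the same wells as the PXR luciferase assay, using PXR-Luc HepG2 cells in charcoal-stripped serum medium. Viability: CellTiter-Fluor fluorescence after 24hr compound treatment.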

[9] = Caspase-3/7 induction in HepG2 cells by small molecules, qHTS assay (AID 1346978); also: nearly all actives have a fitted effect of over 15% in size; also: potency is read from the fitted curve at half-maximal effect
Procedure, shortened: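 Caspase-3/7 induction was measured by Caspase-Glo 3/7 luminescence (30 min, room temperature) after a 17 hr compound exposure of wild-type HepG2 cells seeded at 2,000 per well and pre-incubated 5 hr.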

[10] = Caspase-3/7 induction in CHO-K1 cells by small molecules, qHTS cell viability counter screen (AID 1346979); also: nearly all actives have a fitted effect of over 35% in size; also: potency is read from the fitted curve at half-maximal effect
Procedure, shortened: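 Cytotoxicity counter screen run in parallel with the caspase-3/7 assay: CHO-K1 cells, 16hr compound treatment at 37C, then CellTiter-Fluor for 1hr before fluorescence reading.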

[11] = Caspase-3/7 induction in CHO-K1 cells by small molecules, qHTS assay (AID 1346980); also: nearly all actives have a fitted effect of over 15% in size
Procedure, shortened: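 Luminescent Caspase-Glo 3/7 read (30min, room temperature) quantified apoptosis induction. Cells were wild-type CHO-K1, treated with compound for 17hr at 37 C and 5% CO2.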

[12] = Caspase-3/7 induction in HepG2 cells by small molecules, qHTS cell viability counter screen (AID 1346981); also: nearly all actives have a fitted effect of over 30% in size; also: potency is read from the fitted curve at half-maximal effect
Procedure, shortened: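 Viability determined by CellTiter-Fluor fluorescence in HepG2 wells also used for the luminescent Caspase-Glo 3/7 read. Compounds were present for 16 hr at 37 C, 5% CO2 before reagent addition.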

[13] = biological target: Nuclear receptor subfamily 1 group I member 2 (Homo sapiens) (UniProt O75469); assay: Human pregnane X receptor (PXR) small molecule agonists, qHTS assay (AID 1346982); also: nearly all actives have a fitted effect of over 35% in size; also: potency is read from the fitted curve at half-maximal effect
Nuclear receptor subfamily 1 group I member 2 (Homo sapiens), sequence (O75469 whole entry, looked up): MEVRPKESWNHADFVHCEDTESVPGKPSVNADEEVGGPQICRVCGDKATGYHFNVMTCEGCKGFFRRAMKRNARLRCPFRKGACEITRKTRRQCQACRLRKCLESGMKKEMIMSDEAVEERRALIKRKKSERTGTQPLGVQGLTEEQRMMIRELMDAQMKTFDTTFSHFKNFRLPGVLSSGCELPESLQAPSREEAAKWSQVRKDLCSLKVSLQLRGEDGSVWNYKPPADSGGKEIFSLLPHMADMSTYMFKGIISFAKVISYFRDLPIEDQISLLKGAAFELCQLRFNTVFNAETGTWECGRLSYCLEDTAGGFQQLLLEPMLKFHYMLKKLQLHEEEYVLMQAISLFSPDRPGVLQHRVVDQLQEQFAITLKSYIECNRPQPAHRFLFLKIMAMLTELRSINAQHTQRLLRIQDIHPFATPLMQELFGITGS
Procedure, shortened: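 Compound-induced hPXR transactivation of a CYP3A4 luciferase reporter was scored in HepG2 PXR-Luc cells over 24 hr at 37 C, 5% CO2, by luminescence.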

[14] = biological target: Nuclear receptor subfamily 1 group I member 2 (Rattus norvegicus) (UniProt Q9R1A7); assay: Rat pregnane X receptor (rPXR) activation by small molecules, qHTS assay (AID 1346983); settings: rPXR luciferase reporter cells, One-Glo luminescence, 24 h; max activation: stronger effect = higher value; also: nearly all actives have a fitted effect of over 20% in size
Nuclear receptor subfamily 1 group I member 2 (Rattus norvegicus), sequence (Q9R1A7 whole entry, looked up): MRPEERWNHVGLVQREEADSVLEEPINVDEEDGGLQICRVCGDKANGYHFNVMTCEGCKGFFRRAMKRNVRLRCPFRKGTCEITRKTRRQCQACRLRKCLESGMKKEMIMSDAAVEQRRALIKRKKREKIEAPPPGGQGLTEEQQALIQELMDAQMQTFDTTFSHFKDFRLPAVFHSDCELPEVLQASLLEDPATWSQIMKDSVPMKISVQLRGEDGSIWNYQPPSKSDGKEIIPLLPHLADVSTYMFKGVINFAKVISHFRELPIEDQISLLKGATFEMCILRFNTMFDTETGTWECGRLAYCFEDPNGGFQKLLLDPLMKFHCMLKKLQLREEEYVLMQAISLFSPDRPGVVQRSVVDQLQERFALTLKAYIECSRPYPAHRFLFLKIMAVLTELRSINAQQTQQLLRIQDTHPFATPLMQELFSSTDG
Procedure, shortened: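 Luminescent readout (One-Glo luciferase, 30 min room temperature) followed 24 hr compound treatment at 37 C of rPXR cells plated 2,000 per well and preincubated 5hr; qHTS format with compounds delivered in DMSO.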

[15] = biological target: Nuclear receptor subfamily 1 group I member 2 (Homo sapiens) (UniProt O75469); assay: CYP3A4 induction through human pregnane X receptor (PXR) by small molecules, qHTS assay (AID 1346984); also: nearly all actives have a fitted effect of over 40% in size
Procedure, shortened: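 Readings come from a luciferase reporter: DPX-2 cells, which are HepG2 cotransfected with PXR and a CYP3A4-promoter construct, were exposed to test compounds for 24 h at 37C before One-Glo detection.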

[16] = biological target: Nuclear receptor subfamily 1 group I member 2 (Homo sapiens) (UniProt O75469); assay: Human pregnane X receptor (PXR) activation by small molecules, qHTS assay (AID 1346985); also: nearly all actives have a fitted effect of over 40% in size; also: potency is read from the fitted curve at half-maximal effect
Procedure, shortened: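 DPX-2 cells (HepG2 co-transfected with a PXR response element and a CYP3A4-promoter luciferase construct) were seeded at 2,000 per well, rested 5 hr at 37C, then exposed to DMSO-dissolved compounds for 24 hr. Activation was read as luciferase luminescence.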

[17] = biological target: Thyrotropin receptor (Homo sapiens) (UniProt P16473); assay: qHTS assay to identify small molecule antagonists of the thyroid stimulating hormone receptor (TSHR) signaling pathway (AID 1259385; calls by dose curve; also: nearly all actives have a fitted effect of over 20% in size; also: potency is read from the fitted curve at half-maximal effect)
Thyrotropin receptor (Homo sapiens), sequence (P16473 whole entry, looked up): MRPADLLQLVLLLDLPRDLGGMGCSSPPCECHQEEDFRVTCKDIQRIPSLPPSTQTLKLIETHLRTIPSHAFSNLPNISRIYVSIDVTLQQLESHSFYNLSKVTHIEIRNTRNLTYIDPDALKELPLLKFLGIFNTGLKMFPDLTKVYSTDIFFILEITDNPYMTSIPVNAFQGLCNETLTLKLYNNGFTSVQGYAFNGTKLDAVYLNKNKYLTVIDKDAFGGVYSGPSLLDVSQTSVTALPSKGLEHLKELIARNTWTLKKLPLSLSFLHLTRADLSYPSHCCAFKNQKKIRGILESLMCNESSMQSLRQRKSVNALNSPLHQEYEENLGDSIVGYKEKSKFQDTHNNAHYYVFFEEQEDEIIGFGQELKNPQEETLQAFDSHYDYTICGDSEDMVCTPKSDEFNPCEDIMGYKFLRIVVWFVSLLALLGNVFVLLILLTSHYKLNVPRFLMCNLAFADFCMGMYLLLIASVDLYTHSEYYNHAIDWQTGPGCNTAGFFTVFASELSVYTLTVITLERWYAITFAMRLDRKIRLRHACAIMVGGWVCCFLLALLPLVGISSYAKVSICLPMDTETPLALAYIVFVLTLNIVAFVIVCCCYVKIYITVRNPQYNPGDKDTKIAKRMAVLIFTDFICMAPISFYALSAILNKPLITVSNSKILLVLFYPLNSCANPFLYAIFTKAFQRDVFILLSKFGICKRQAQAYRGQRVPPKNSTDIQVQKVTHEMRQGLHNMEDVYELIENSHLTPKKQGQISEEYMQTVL
Procedure, shortened: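 Antagonist mode: compound-treated TSHR-expressing HEK293 cells were stimulated with 1.5 ng/mL TSH (final) in presence of Ro20-1724 for 30 min at RT. HTRF cAMP detection after 1 h; each compound tested at 15 concentrations, triplicate.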

[18] = biological target: Thyrotropin-releasing hormone receptor (Homo sapiens) (UniProt P34981); assay: qHTS assay to identify small molecule antagonists of the thyrotropin-releasing hormone receptor (TRHR) signaling pathway (AID 1346877; active = well fitted inhibition curve with a large enough effect in the repeat runs, not every such curve was filed as active; also: series mostly up to about 51 µM)
Thyrotropin-releasing hormone receptor (Homo sapiens), sequence (P34981 whole entry, looked up): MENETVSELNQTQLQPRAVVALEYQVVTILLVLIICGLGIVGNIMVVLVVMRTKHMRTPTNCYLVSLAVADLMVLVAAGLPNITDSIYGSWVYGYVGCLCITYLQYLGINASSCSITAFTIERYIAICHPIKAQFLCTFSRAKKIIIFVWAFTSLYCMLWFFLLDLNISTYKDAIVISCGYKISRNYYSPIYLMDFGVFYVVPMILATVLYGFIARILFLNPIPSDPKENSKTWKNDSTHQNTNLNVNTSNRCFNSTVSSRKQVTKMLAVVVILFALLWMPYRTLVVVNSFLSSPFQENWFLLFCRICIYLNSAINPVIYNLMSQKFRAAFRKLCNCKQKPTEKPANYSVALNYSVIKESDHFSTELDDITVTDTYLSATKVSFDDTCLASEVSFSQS
Procedure, shortened: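 Following an 18 h incubation at 37 °C and a 2 h calcium dye load, TRHR-HEK293 cells were exposed to compound (5 min, room temperature) and challenged with TRH, 1 nM final.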

[19] = biological target: Thyrotropin-releasing hormone receptor (Homo sapiens) (UniProt P34981); assay: qHTS assay to identify small molecule agonists of the thyrotropin-releasing hormone receptor (TRHR) signaling pathway (AID 1346891; calls by dose curve;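 also: HEK293 cells expressing TRHR with calcium dye readout; series mostly up to about 58 µM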)
Procedure, shortened: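 Cells: TRHR-Hek293, seeded and incubated 18 h. Dye loading: 2 h at 37 °C. Compound added from DMSO stock by pin tool. Read-out: kinetic calcium fluorescence over 3 min.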

[20] = biological target: Progesterone receptor (Homo sapiens) (UniProt P06401); assay: qHTS assay to identify small molecule agonists of the progesterone receptor (PR) signaling pathway (AID 1346784; calls by dose curve; also: nearly all actives have a fitted effect of over 30% in size; also: potency is read from the fitted curve at half-maximal effect)
Procedure, shortened: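 Cells (PR-UAS-bla HEK 293T, GripTite) were plated in assay medium containing 2% charcoal-stripped FBS and incubated 6 hr. Test compounds in DMSO were added for 16 hr at 37C. FRET substrate was then loaded for 2 hr at room temperature before fluorescence reading.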
% is scaled to controls: 0 for no effect and ±100 for the full control effect.

CC(C)OB(OC(C)C)OC(C)C
inactive: Potency [1] | Potency [2] | Potency [3] | Potency [4] | Potency [5] | Potency [6] | outcome [7] | Potency [8] | Potency [9] | Potency [10] | Potency [11] | Potency [12] | Potency [13]

C=C(C)C1CC=C(C)CC1 (stereo not given)
inactive: Potency [1] | Potency [2] | Potency [3] | Potency [4] | Potency [6] | outcome [7] | Potency [8] | Potency [9] | Potency [10] | Potency [11] | Potency [13] | max activation [14] -4.17% | Potency [15] | Potency [16]

COC(=O)CCC(=O)OC
56 µM (active) and inactive: Potency [13]
inactive: Potency [17] | Potency [1] | Potency [3] | Potency [4] | Potency [5] | Potency [6] | outcome [7] | Potency [18] | Potency [19] | Potency [8] | Potency [9] | Potency [10] | Potency [11] | Potency [12]

CNCCCC12CCC(c3ccccc31)c1ccccc12
active: Potency [3] 13.7 µM and 26.6 µM | Potency [8] 27.3 µM | Potency [9] 27.3 µM
inactive: Potency [17] | Potency [1] | Potency [5] | Potency [6] | outcome [7] | Potency [18] | Potency [19] | Potency [11]
61.1 µM (active) and inactive: Potency [10]
19.3 µM (active) and inactive: Potency [4]

O=c1oc(=O)c2cc3c(=O)oc(=O)c3cc12
inactive: Potency [1] | Potency [2] | Potency [3] | Potency [4] | Potency [5] | Potency [6] | outcome [7] | Potency [18] | Potency [19] | Potency [8] | Potency [9] | Potency [10] | Potency [11]

COc1cc([C@@H]2c3cc4c(cc3[C@H](O)[C@H]3COC(=O)[C@H]23)OCO4)cc(OC)c1OC
active: Potency [10] 8.6 nM and 21.1 nM | Potency [13] 48.5 nM | Potency [16] 14.1 µM
inactive: Potency [17] | Potency [1] | Potency [5] | Potency [6] | outcome [7] | Potency [18] | Potency [19] | Potency [8] | Potency [9] | Potency [11]

O=C1c2cccc(O)c2C(=O)c2c(O)cccc21
inactive: Potency [17] | Potency [20] | Potency [2] | Potency [3] | Potency [4] | Potency [5] | Potency [6] | outcome [7] | Potency [18] | Potency [19] | Potency [8] | Potency [9] | Potency [10] | Potency [11] | Potency [12] | Potency [13] | max activation [14] -1.61% | Potency [15] | Potency [16]

CC(=O)C1(C)CC2=C(CCCC2(C)C)CC1C (stereo not given)
active: Potency [17] 43.3 µM
inactive: Potency [1] | Potency [3] | Potency [4] | Potency [5] | Potency [6] | outcome [7] | Potency [18] | Potency [19] | Potency [8] | Potency [9] | Potency [10] | Potency [11] | Potency [12] | Potency [13]

C[C@]12CC[C@H]3[C@@H](CCC4=CC(=O)CC[C@@]43C)[C@@H]1CC[C@@H]2C(=O)CO
active: Potency [20] 0.237 µM
21.7 µM (active) and inactive: Potency [13]
inactive: Potency [1] | Potency [2] | Potency [3] | Potency [5] | Potency [6] | outcome [7] | Potency [18] | Potency [19] | Potency [8] | Potency [9] | Potency [10] | Potency [11] | Potency [15] | Potency [16]

O=C(c1ccc(OCCN2CCCCC2)cc1)c1c(-c2ccc(O)cc2)sc2cc(O)ccc12
68.7 µM (active) and inactive: Potency [9]
inactive: Potency [6] | Potency [11]
active: Potency [1] 54.5 µM and 30.6 µM | Potency [2] 30.6 µM and 29.8 µM | Potency [3] 61.2 µM and 61.1 µM and 26.6 µM | Potency [4] 48.6 µM and 68.6 µM and 29.8 µM | Potency [8] 21.7 µM and 24.3 µM and 23.7 µM | Potency [10] 54.5 µM and 61.1 µM and 26.6 µM | Potency [12] 61.2 µM and 61.1 µM

COc1cccc2c1C(=O)c1c(O)c3c(c(O)c1C2=O)C[C@@](O)(C(=O)CO)C[C@@H]3O[C@H]1C[C@H](N)[C@H](O)[C@H](C)O1
active: Potency [1] 24.3 µM and 29.8 µM | Potency [2] 2.73 µM and 9.44 µM | Potency [8] 1.72 µM and 6.68 µM | Potency [9] 5.96 µM | Potency [10] 9.67 µM and 21.1 µM | Potency [12] 3.85 µM and 11.9 µM
inactive: Potency [5] | Potency [6] | outcome [7] | Potency [18] | Potency [19] | Potency [11] | Potency [13] | max activation [14] -0.0344% and 3.76% | Potency [15] | Potency [16]

NC=O
inactive: Potency [1] | Potency [20] | Potency [2] | Potency [3] | Potency [4] | Potency [5] | Potency [6] | outcome [7] | Potency [9] | Potency [10] | Potency [11] | Potency [12] | Potency [13]

C[C@]12CCC(=O)C=C1CC[C@@H]1[C@@H]2C(=O)C[C@@]2(C)[C@H]1CC[C@]2(O)C(=O)CO
active: Potency [2] 11.9 µM
inactive: Potency [1] | Potency [3] | Potency [4] | Potency [5] | Potency [6] | outcome [7] | Potency [8] | Potency [9] | Potency [10] | Potency [11] | Potency [13] | max activation [14] 0.346% | Potency [15] | Potency [16]
